# Reference: PubChem BioAssay AID1259240 (Keith Lab, Institute of Cancer Science, University of …, 2017)
# Unmarked numbers belong to inactive results. Activity calls are given as the source filed them. Cut-off read from the data, not from the text of the source: active = fold change mostly below about -2 (no sharp cut-off); inactive = mostly above about -1.8.
# Test: modulation of TERT promoter-driven luciferase – cell-based, luciferase reporter, human, primary screen (AID 1259240)
# Settings: A2780 TERT promoter luciferase reporter, 16 h; at 20 µM, fold versus average of vehicle-only wells
Structure (SMILES),fold change,outcome
COc1ccc(Cl)cc1Nc1nc(-c2c(C)nc3ncccn23)cs1,-3.45 (active),–
O=C(CCCCn1c(=O)[nH]c2ccsc2c1=O)NCCc1c[nH]c2ccccc12,-2.16 (active),–
COCC(=O)N1N=C(c2ccc(NS(C)(=O)=O)cc2)CC1c1ccco1 (centres undefined),1.02,–
Cc1cccc(NC(=O)C2CCCN(S(=O)(=O)c3cnc[nH]3)C2)n1 (centres undefined),-2.48 (active),–
COc1ccc(Nc2nc(N)nc(CSc3nccn3C)n2)cc1,1.57,–
O=S(=O)(NCc1ccc2c(c1)OCO2)c1cccc2cccnc12,-1.35,–
COc1ccc2c(c1)OC13CCCCC1C2C(C(=O)c1ccccc1)C(=O)N3 (centres undefined),-2.84 (active),–
Cc1cc(C)c(C#N)c(SCC(=O)Nc2nc(-c3ccccc3)ns2)n1,-1.27,–
CC1CCCN(C(=O)c2ccc3c(=O)n4c(nc3c2)CCCCC4)C1 (centres undefined),1.14,–
Oc1oc(-c2ccccc2)nc1C=Nc1ccc(Cl)c2cccnc12,–,inactive
CCC(C)(C)C(=O)Nc1nc2c(s1)C(=O)CC(C)(C)C2,1.17,–
CCOC(=O)N1CCC(Nc2c(N3CCN(c4ccccc4F)CC3)c(=O)c2=O)CC1,-1.13,–
COc1cc(Nc2nc3ccccc3n3cnnc23)cc(OC)c1OC,1.1,–
O=S(=O)(c1cccc(-c2cn3ccccc3n2)c1)N1CCCCC1,-1.03,–
O=C(O)CN1C(=O)/C(=C/c2ccc(SCc3ccccc3)o2)SC1=S,1.04,–
O=C(CN1C(=O)COc2ccc(S(=O)(=O)N3CCCC3)cc21)NCCCN1CCOCC1,-1.17,–
Nc1cc(-c2ccccc2)nn1S(=O)(=O)c1cccc([N+](=O)[O-])c1,1.1,–
COC(=O)CCn1nc(-c2ccc(Cl)cc2)c2ccccc2c1=O,-1.07,–
O=C(CC(=O)Nc1ccccn1)Nc1ccc2nc3n(c(=O)c2c1)CCCCC3,-1.11,–
O=C(CC1C(=O)N(c2cccc(Cl)c2)C(=O)N1Cc1cccs1)Nc1ccccc1 (centres undefined),1.26,–

Structure (SMILES),fold change,outcome
O=C(O)Cn1cc(/C=C2/C(=O)Nc3ccccc32)c2ccccc21,1.41,–
COc1ccc(N2CCN(c3ccc4nnc(C)n4n3)CC2)cc1,-1.14,–
CCCC1=NN2C(=N)/C(=C\c3ccc(SCc4ccco4)o3)C(=O)N=C2S1,-1.68,–
CCOc1cc2c(cc1OCC)C(c1cc(OC)c(OC)c(OC)c1)CC(=O)N2 (centres undefined),-1.02,–
COCCNC(=O)CCSc1nc(-c2ccc3c(c2)OCO3)cc(C(F)(F)F)n1,-1.36,–
CC(C)C(NS(=O)(=O)c1ccc2c(c1)oc(=O)n2C)C(=O)N1CCN(c2ccccc2F)CC1 (centres undefined),1.1,–
Cc1ccc(-n2c(C)c3c(C)nn4cc(C)cc4c3c2C)cc1,-2.26 (active),–
CCc1c2c(nc3sc(C(=O)NCc4ccc5c(c4)OCO5)c(N)c13)CC(C)(C)CC2=O,-1.01,–
COc1ccc(Nc2c(-c3ccc(N4CCOCC4)cc3)nc3ncccn23)cc1OC,-1.26,–
CCOc1cccc2cc(S(=O)(=O)c3ccc(C(C)(C)C)cc3)c(=O)oc12,-1.2,–
Clc1ccc(-c2nnn3c2nc(NCC2CCCO2)c2ccccc23)cc1 (centres undefined),-1.11,–
Cc1ccc2nc(NCc3ccc(F)cc3)c3nncn3c2c1,1.08,–
CCOc1ccc2[nH]c(C)c(CN3CC4(C)CC3CC(C)(C)C4)c(=O)c2c1 (centres undefined),-1.96,–
Cc1ccc(N2C(=O)c3n[nH]c(C)c3C2c2ccccc2Cl)cc1 (centres undefined),-1.14,–
c1csc(CSc2nnc3sc4ccccc4n23)c1,1.26,–
COc1ccc(-c2c(C)oc3c(CN4CCN(C)CC4)c(O)ccc3c2=O)cc1,1.02,–
Cn1c(=O)oc2cc(S(=O)(=O)N3CCCC(C(=O)NC4CCCCCCC4)C3)ccc21 (centres undefined),1.03,–
Cc1cc(S(=O)(=O)n2nc(-c3cccc(F)c3)cc2N)ccc1F,-1.3,–
CN1CCN(C(=O)C2CCN(c3ccc(N4CCOCC4)nn3)CC2)CC1,-1.4,–
